Data on five molecules can be found in PubChem BioAssay.

For assay [1], the target named is Albumin (Bos taurus) (UniProt P02769). The experiment in a line: bovine serum albumin binders on microarray, profiling panel, artefact control for SMM control protein annotation, biochemical, small-molecule microarray, Alexa647 label, 635/667 nm fluorescence (AID 1118).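 Further: score merges 667 nm emission intensity and signal-to-noise per printed compound spot.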 As to conditions: BSA-A647 binding, fluorescence 635 nm, higher = more signal.
Assay [2] in a line: small-molecule microarray binders of probe aXIP, primary screen, biochemical, NeuroSMM set, 635/667 nm fluorescence (AID 1119).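 Further: probe is the protein aXip251-270 applied at 1 µg/mL to compound-printed slides; binding of probe to printed compounds measured as 667 nm fluorescence plus signal to noise.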 As to conditions: higher = more signal, called active from +8 up or from −8 down.
Assay [3] is described as follows: small-molecule binders of probe aNOTCH3, primary screen, biochemical, small-molecule microarray, 635/667 nm fluorescence (AID 1120).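 Further: probe is a biotin-tagged antibody raised against NOTCH3 rather than NOTCH3 protein; score merges spot fluorescence near 667 nm with spot signal to noise.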 As to conditions: higher = more signal.
Assay [4] can be described thus: small-molecule binders of probe aNOTCH2, primary screen, biochemical, small-molecule microarray, 635/667 nm fluorescence (AID 1121).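 Further: score merges feature fluorescence read at 667 nm with its signal to noise.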 The conditions noted are these: higher = more signal.
Assay [5] concerns the target Carbonic anhydrase 2 (Homo sapiens) (UniProt P00918). The experiment in a line: CAII small-molecule binders, profiling panel, biochemical, small-molecule microarray, Alexa647-labelled CAII (AID 1122). As to conditions: CAII-A647 binding fluorescence, higher = more signal.
Assay [6] in a line: COS7 lysate on small-molecule microarray, probe aHis, 635 nm (AID 1123).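 Further: z-score combines 667nm fluorescence intensity with signal-to-noise per printed compound spot.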 As to conditions: COS7 cell lysate, fluorescence, higher = more signal.
Assay [7] can be described thus: compound binding in COS7 lysate, probe aLAP1, primary screen, cell lysate, small-molecule microarray (AID 1124).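 Further: lysate comes from COS7 cells expressing LAP1 and is applied at 0.3 µg/mL; score merges spot fluorescence near 667 nm with signal-to-noise over triplicate slides.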 As to conditions: probe aLAP1, fluorescence, higher = more signal.
The test system of assay [8] is Sam68 (KHDRBS1). The experiment in a line: Sam68 small-molecule binders, primary screen, biochemical, small-molecule microarray, 635 nm fluorescence (AID 1125).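 Further: score merges 667 nm channel intensity with signal to noise over triplicate slides.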 The conditions noted are these: small-molecule microarray binding, higher = more signal.
Assay [9] has as its system Chordin-like protein 2 (CHRDL2). The experiment in a line: CHRDL2 small-molecule binders, primary screen, biochemical, small-molecule microarray, 635 nm fluorescence (AID 1126).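 Further: printed compound slides probed with Chrdl2 protein at 4 µg/mL for 1 h at 4 C; score merges 667 nm emission intensity with signal to noise over three replicate slides.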 As to conditions: small-molecule microarray binding, fluorescence 635 nm; higher = more signal.
Assay [10] deals with Concanavalin-A (Canavalia ensiformis) (UniProt P02866). The experiment in a line: ConA small-molecule binders, primary screen, artefact control for SMM control protein annotation, biochemical, small-molecule microarray, Alexa647 label, 635 nm (AID 1127).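 Further: z combines 667 nm emission intensity with signal-to-noise across three replicate slides.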 The conditions noted are these: ConA-A647 binding fluorescence, higher = more signal.
Assay [11] can be described thus: anti-His antibody binders, primary screen, artefact control for SMM control protein annotation, biochemical, small-molecule microarray, 635 nm fluorescence (AID 1128).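 Further: score merges feature fluorescence with signal-to-noise for each printed compound spot.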 As to conditions: anti-His Alexa647 antibody binding, higher = more signal.
The test system of assay [12] is Human papillomavirus type 1a E7 protein (residues 1-88). The experiment in a line: HPV1a E7 small-molecule binders, primary screen, biochemical, small-molecule microarray, residues 1-88, 635 nm (AID 1129). The conditions noted are these: small-molecule microarray binding, fluorescence 635 nm; higher = more signal.
Assay [13] addresses Focal adhesion kinase 1 (Homo sapiens) (UniProt Q05397). The experiment in a line: small-molecule microarray binders of FAK, primary screen, biochemical, 635/667 nm fluorescence, BSA, DTT (AID 1130).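 Further: composite of spot emission at 667 nm and signal to noise over triplicate slides.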 The conditions noted are these: PTK2 binding, 635 nm fluorescence, higher = more signal.
Assay [14] deals with Fibrinogen (Alexa647-labelled). The experiment in a line: fibrinogen binders on compound microarrays, profiling panel, artefact control for SMM control-protein annotation, biochemical, small-molecule microarray, 635/667 nm fluorescence (AID 1131).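 Further: z-score merges 667 nm fluorescence with per-spot signal-to-noise over triplicate slides.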 The conditions noted are these: fibrinogen-A647 binding fluorescence, higher = more signal.
The target in assay [15] is Follistatin (Homo sapiens) (UniProt P19883). The experiment in a line: follistatin binders on small-molecule microarrays, primary screen, biochemical, small-molecule microarray, 635/667 nm fluorescence (AID 1132). As to conditions: FST binding, 635 nm fluorescence, higher = more signal.
The target of assay [16] is Fibroblast growth factor 2 (Homo sapiens) (UniProt P09038). The experiment in a line: FGF2 binders on small-molecule microarrays, primary screen, biochemical, small-molecule microarray, 635/667 nm fluorescence (AID 1133). The conditions noted are these: small-molecule microarray binding, FGF2, fluorescence 635/667; higher = more signal.
The nature of assay [17]: mitochondrial membrane potential change in A549 cells, profiling panel, cell-based, JC-1 fluorescence, basal, 24 h, 100 nL (AID 1138).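 Further: A549 lung adenocarcinoma cells under basal conditions with no added stimulus; test concentration not given here.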 The conditions noted are these: higher = more signal.
The test system of assay [18] is Lefty1. The experiment in a line: Lefty1 binders on small-molecule microarrays, primary screen, biochemical, small-molecule microarray, 635/667 nm fluorescence (AID 1139). As to conditions: small-molecule microarray binding, fluorescence 635/667; higher = more signal.
The subject of assay [19] is wheat germ agglutinin (Triticum aestivum), Alexa647-labelled. The experiment in a line: wheat germ agglutinin binders on compound microarrays, profiling panel, artefact control for SMM control-protein annotation, biochemical, small-molecule microarray, 635/667 nm fluorescence (AID 1140).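 Further: score merges 667 nm feature emission with signal to noise over triplicate slides.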 The conditions noted are these: WGA-A647 binding, 635 nm fluorescence, higher = more signal.

The target of assay [20] is Luciferin 4-monooxygenase (Photinus pyralis) (UniProt P08659). The experiment in a line: firefly luciferase enzyme inhibitors, primary screen, biochemical, luminescence, purified enzyme, 2006 set (AID 1141).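 Further: cell-free assay with purified firefly luciferase at 100 ng per well in PBS; test concentration not given here.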 The conditions noted are these: SteadyGlo luminescence, 30 min, higher = more signal, called active from +8 up or from −8 down.

Calls of active or inactive are those of the source.

Sequence of Fibroblast growth factor 2 (Homo sapiens) (P09038 whole entry, looked up): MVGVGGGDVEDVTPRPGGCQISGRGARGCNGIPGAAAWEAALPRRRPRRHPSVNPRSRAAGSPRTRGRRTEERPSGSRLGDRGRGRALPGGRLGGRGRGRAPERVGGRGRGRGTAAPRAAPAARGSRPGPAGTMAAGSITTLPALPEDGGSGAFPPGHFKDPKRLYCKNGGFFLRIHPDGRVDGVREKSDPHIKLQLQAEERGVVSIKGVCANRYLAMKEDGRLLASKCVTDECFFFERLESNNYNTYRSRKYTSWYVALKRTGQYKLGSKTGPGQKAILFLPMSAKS
Sequence of Focal adhesion kinase 1 (Homo sapiens) (Q05397 whole entry, looked up): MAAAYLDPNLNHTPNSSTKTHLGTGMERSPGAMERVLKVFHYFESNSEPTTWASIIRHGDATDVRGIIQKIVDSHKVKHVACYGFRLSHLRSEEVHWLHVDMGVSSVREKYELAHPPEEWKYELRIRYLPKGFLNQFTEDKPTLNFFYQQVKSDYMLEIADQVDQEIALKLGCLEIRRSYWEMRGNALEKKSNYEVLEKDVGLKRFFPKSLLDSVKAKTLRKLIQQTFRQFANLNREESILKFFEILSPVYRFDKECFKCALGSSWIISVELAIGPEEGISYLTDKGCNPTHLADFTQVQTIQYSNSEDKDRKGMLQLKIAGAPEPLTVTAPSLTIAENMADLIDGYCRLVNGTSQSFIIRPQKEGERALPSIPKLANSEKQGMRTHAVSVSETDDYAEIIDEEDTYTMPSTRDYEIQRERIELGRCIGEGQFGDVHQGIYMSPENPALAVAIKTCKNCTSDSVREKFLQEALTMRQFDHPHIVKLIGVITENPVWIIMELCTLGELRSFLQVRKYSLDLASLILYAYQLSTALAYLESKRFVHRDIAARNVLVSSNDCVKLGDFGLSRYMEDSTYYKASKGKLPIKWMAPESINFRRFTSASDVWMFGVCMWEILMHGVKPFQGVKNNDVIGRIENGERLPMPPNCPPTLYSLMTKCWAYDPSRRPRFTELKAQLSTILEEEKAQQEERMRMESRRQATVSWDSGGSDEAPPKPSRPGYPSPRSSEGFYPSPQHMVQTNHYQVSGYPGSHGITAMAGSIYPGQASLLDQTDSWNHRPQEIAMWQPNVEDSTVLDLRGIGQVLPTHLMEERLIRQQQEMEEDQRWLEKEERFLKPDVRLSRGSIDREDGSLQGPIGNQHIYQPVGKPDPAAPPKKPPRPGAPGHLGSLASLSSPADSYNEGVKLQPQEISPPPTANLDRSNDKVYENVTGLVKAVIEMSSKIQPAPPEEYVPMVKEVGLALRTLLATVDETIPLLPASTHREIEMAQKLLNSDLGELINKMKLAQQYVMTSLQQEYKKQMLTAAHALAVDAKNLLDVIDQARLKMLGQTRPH
Sequence of Luciferin 4-monooxygenase (Photinus pyralis) (P08659 whole entry, looked up): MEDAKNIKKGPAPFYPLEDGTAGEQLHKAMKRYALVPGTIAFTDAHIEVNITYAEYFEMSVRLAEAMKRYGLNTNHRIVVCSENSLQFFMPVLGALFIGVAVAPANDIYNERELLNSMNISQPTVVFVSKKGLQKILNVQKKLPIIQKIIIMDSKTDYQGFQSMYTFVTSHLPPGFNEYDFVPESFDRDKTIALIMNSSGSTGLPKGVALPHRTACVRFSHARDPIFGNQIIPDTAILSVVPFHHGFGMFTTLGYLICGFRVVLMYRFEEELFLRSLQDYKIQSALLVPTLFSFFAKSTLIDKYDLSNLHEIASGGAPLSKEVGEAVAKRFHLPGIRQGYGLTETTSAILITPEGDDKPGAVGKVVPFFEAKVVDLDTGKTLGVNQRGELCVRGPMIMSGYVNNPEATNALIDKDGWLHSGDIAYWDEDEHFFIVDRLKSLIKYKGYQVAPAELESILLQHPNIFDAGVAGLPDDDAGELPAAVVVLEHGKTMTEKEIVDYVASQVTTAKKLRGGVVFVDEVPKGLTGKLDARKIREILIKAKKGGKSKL
Sequence of Concanavalin-A (Canavalia ensiformis) (P02866 whole entry, looked up): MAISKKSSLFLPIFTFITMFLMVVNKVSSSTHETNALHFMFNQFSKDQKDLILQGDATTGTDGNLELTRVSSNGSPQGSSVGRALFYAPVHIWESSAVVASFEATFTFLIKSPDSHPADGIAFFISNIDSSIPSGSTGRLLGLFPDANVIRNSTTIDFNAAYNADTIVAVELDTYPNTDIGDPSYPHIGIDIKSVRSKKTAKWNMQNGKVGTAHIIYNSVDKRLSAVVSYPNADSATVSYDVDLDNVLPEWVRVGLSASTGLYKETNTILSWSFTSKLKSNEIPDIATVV
Sequence of Follistatin (Homo sapiens) (P19883 whole entry, looked up): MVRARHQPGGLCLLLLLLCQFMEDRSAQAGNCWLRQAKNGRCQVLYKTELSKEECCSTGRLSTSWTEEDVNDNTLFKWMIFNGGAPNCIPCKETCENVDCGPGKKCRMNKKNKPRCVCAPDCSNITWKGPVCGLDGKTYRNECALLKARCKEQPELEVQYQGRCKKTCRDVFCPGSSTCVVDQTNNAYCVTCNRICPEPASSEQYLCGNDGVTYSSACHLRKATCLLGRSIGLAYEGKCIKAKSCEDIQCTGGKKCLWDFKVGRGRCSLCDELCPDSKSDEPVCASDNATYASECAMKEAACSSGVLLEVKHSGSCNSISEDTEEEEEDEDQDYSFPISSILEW
Sequence of Albumin (Bos taurus) (P02769 whole entry, looked up): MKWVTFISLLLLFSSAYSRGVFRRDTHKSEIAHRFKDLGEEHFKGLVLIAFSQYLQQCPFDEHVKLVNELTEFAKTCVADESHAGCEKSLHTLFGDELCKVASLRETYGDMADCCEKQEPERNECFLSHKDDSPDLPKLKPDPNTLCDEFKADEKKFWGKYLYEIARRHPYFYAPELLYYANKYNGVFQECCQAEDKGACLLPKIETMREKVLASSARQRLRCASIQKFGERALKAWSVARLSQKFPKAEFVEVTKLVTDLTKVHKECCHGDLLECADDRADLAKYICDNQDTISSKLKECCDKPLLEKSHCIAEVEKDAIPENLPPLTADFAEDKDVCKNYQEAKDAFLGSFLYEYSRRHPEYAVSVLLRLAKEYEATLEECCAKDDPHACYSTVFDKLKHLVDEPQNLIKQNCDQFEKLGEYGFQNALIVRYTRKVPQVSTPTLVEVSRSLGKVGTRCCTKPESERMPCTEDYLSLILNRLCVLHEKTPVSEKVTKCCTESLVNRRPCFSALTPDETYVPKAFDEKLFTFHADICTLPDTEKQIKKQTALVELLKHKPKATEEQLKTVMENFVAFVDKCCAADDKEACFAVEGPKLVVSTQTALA

Turning to `CC(C)C[C@@H]1NC(=O)[C@@]23C(=O)N[C@@H](Cc4ccccc4)C2[C@H](C)[C@@]2(C)O[C@H]2C3/C=C/CC/C=C/CNC(=O)[C@@H](C)NC1=O` (stereo not given in full), the composite z-score is -1.38 in assay [1]; 0.0426 in [3]; -0.179 in [4]; -0.515 in [5]; -0.262 in assay [6]; 0.0036 in assay [7]. Moreover, the composite z-score is 0.179 in assay [8]; 0.906 in assay [9]; 0.204 in assay [10]; -0.764 in assay [11]; -0.649 in assay [12]; 0.138 in assay [13]. The composite z-score in assay [14] was -0.875; in assay [15], 1.23; in assay [16], 1.12; in assay [18], 1.5; in assay [19], -0.578. Further, the composite Z-score in assay [2] was -0.162 (inactive). In addition, the z-score is -0.168 in assay [17] and -0.8 (inactive) in assay [20].
As to `CC(C)(C)OC(=O)CC[C@@]1(C(=O)NCc2ccccc2)N=C(c2ccc(OCCCO)cc2)O[C@@H]1c1ccccc1CN=[N+]=[N-]`, the composite z-score in [1] is 0.871; in assay [3] it was 0.33; in assay [4], -0.0736; in [5], 0.596; in assay [6], 2.02; in [7], 0.379. In addition, the composite z-score is 1.15 in [8]; -0.521 in assay [9]; 1.09 in assay [10]; 2.59 in assay [11]; 1.22 in [12]; -0.128 in assay [13]. Also, the composite z-score was 0.933 in assay [14]; 1.34 in assay [15]; 0.915 in assay [16]; 0.148 in assay [18]; 1.27 in assay [19]. Moreover, in assay [2], the composite Z-score is 0.647 (inactive). Further, the z-score in assay [17] is 0.641; in assay [20] it was -1.24 (inactive).
On to `C=CCNC(=O)[C@H]1[C@@H]2C(=O)O[C@@H](c3ccccc3)[C@@H](c3ccccc3)N2[C@@H](c2ccccc2OCCO)[C@]12C(=O)N(C(=O)OCCOC)c1ccc(C#CCCO)cc12`, for which the composite z-score in [1] is 0.0097; in assay [3] it was 0.142; in assay [4], 0.399; in [5], 0.417; in [6], 1.79; in assay [7], 0.665. The composite z-score amounted to 1.32 in [8]; 1.18 in assay [9]; 1.11 in [10]; 1.34 in assay [11]; 1.09 in [12]; 1.02 in assay [13]. The composite z-score turned out to be 0.614 in assay [14]; 1.42 in assay [15]; 1.72 in assay [16]; 0.817 in assay [18]; 0.958 in assay [19]. Further, the composite Z-score in [2] was 0.433 (inactive). In addition, the figures for the z-score in assay [17] and in [20] were 1.7 and -1.66 (inactive), respectively.
Take `COc1ccc([Si](C)(C)[C@H]2[C@H](CC(=O)N(CCO)Cc3ccccc3)O[C@@]3(C(=O)N(Cc4ccc(N5CCC5=O)cc4)c4ccccc43)[C@@H]2C)cc1`: the composite z-score is 0.101 in [1]; -0.219 in assay [3]; -0.141 in [4]; 0.339 in assay [5]; 0.888 in assay [6]; 0.371 in assay [7]. For the same molecule, the composite z-score was -0.114 in assay [8]; 0.286 in assay [9]; 0.385 in [10]; 0.122 in assay [11]; -0.178 in assay [12]; 0.13 in assay [13]. Further, the composite z-score in assay [14] is 0.158; in [15], 0.41; in assay [16], 0.11; in [18] it was -0.143; in assay [19], 0.429. In [2], the composite Z-score was 0.506 (inactive). The figures for the z-score in [17] and in assay [20] were 0.0735 and -1.23 (inactive), respectively.
Turning to `C=C[C@H](OC)[C@@H](OC(=O)Nc1ccc(OC)cc1)c1ccc(OC)c(O)c1`, the composite z-score in assay [1] is -2.02; in assay [3], -0.374; in [4], -0.181; in assay [5], 0.633; in assay [6], -0.844; in assay [7], 0.0191. The composite z-score in assay [8] was -0.667; in assay [9], -2.31; in assay [10], -2.17; in assay [11], -1.22; in [12] it was -1.3; in assay [13], 0.7. In addition, the composite z-score in assay [14] is -2.93; in assay [15], -0.823; in assay [16], -1.23; in assay [18], -1.75; in assay [19], -2.18. For the same molecule, the composite Z-score in assay [2] is -0.403 (inactive). The z-score was 1.19 in assay [17] and -1.67 (inactive) in [20].
